Source: PubChem
RORg inh = ROR gamma (mouse) transcription inhibition. P51450. Drosophila S2 Gal4-RORgamma UAS-luciferase reporter, 20 h. Potency, µM (titrated, usually from 53.6 µM), without a hit: top-dose activity change, negative = inhibition, most hits filed as inhibitors. 310,000 compounds, 5.4% hits. AID 2551; also: potency is read from the fitted curve at half-maximal effect; nearly all actives have a fitted effect of over 60% in size
Target sequence (P51450 whole entry, looked up, the tested form may be a part): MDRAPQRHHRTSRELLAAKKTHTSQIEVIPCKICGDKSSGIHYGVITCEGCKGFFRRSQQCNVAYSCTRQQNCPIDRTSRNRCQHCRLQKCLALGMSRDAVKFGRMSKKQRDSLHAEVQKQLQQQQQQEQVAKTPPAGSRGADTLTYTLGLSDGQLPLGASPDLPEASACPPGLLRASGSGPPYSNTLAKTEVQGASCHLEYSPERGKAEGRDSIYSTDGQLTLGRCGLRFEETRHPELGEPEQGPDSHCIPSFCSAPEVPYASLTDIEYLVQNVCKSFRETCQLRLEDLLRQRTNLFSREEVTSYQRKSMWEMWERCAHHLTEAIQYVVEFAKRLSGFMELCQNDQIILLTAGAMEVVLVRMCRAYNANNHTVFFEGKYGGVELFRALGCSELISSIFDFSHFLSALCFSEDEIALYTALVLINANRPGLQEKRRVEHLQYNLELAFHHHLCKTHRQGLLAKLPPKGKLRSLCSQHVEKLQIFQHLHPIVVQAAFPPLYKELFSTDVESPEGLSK
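In this cell-based reporter format, copper sulfate (700 uM final) drives Gal4–ROR gamma fusion expression from a metallothionein promoter in Drosophila Schneider cells; compounds preincubated 1 hr, reporter read after 20 hr at ambient temperature.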
IL-1B inflam inh = inflammasome signaling inhibition, IL-1 beta readout | THP-1 LPS/ATP IL-1B secretion, AlphaLISA, 16 h; stronger effect = lower value | 360,000 compounds, 4.7% hits | activity change, % at 57.5 µM; in the data active = activity change below about -50%; inconclusive = mostly about -30% to -49%
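THP-1 cells pretreated 1 hr with compounds (up to 57.5 uM final), then stimulated with LPS (250 ng/mL final) plus ATP (1.25 mM final); secreted IL-1B measured by AlphaLISA after 16 hr, decreased signal indicating inhibition.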
TDP1 cell noCPT = qHTS for Inhibitors of human tyrosyl-DNA phosphodiesterase 1 (TDP1): qHTS in cells in absence of CPT. 420,000 compounds, 15% hits. Potency, µM (top dose mostly 46.2 µM), inactives show at the top dose activity change, negative = growth inhibition, actives largely listed as inhibitors. AID 686978, 2013. DT40 Tdp1-/- hTDP1 cells, no CPT, ATP luminescence, 48 h; also: potency is read from the fitted curve at half-maximal effect; nearly all actives have a fitted effect of over 55% in size
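Chicken DT40 Tdp1-/- cells stably complemented with human TDP1 were seeded at 400 cells/well with DMSO in place of 20 nM camptothecin. After compound pinning, cells grew at least 48 hr at 37 °C; viability read by CellTiter-Glo luminescence.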
Gal4-VP16 FLuc = inhibits Gal4-VP16 luciferase reporter, ROR gamma counter-screen; Drosophila S2 Gal4-VP16 UAS-luciferase, luminescence, 20 h; Potency, µM (doses to about 53.6 µM), for the others: top-dose activity, negative = inhibition, most hits filed as inhibitors; 310,000 compounds, 3.5% hits; AID 2546;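 also: Gal4-VP16 expression switched on by copper sulfate through the metallothionein promoter; potency is read from the fitted curve at half-maximal effect; nearly all actives have a fitted effect of over 50% in size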
LDHA block = inhibitors of human lactate dehydrogenase A. AID 1347041. P00338. 480,000 compounds, 0.15% hits. activity change, % (values are at about 110 or 230 µM). purified LDHA, NADH/diaphorase-resazurin fluorescence; stronger effect = lower value; in the data active = activity change below about -30%; inconclusive = mostly about -25% to -30%;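 also: plate controls were DMSO wells for no effect and wells without enzyme for full effect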
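Human LDH5 (2 nM) was incubated with 0.06 mM NADH and 0.2 mM pyruvate for 5 min at room temperature in Tris pH 7.4. Remaining NADH was coupled through diaphorase/resazurin, and resorufin fluorescence was read at 0 and 20 min.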
DT40 TDP1 CPT = DT40-hTDP1 cell growth loss with CPT; AID 686979; 420,000 compounds, 12% hits; chicken DT40 Tdp1-/-;hTDP1 cells + 20 nM CPT, ATP luminescence, 48 h; Potency, µM (series often up to 46.2 µM), for inactives: top-dose activity change, negative = growth inhibition, usual class: inhibitors; also: potency is read from the fitted curve at half-maximal effect; nearly all actives have a fitted effect of over 55% in size
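Chicken DT40 Tdp1-/- cells stably complemented with human TDP1 were seeded at 400 cells/well in medium containing 20 nM camptothecin, exposed to pin-transferred compounds, and grown at 37 °C for at least 48 hr. Viability was read as ATP luminescence.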
* = called active by the depositor; u = inconclusive; x = no result shown; ! = not active in a repeat; [ ] = another dose, or the depositor's remark. Shown are actives, neighbours in structure and some others; about 18% of the full set was active somewhere. Unless noted, calls follow the shape of the dose curve; as a rule, active = well fitted curve in the direction sought with a large enough effect; inconclusive = small, poorly fitted or top-dose-only effect, or another doubt; inactive = no such curve, though single readings can be large; an effect the other way counts as inactive or inconclusive. Unless noted, % is scaled to controls: 0 for no effect and ±100 for the full control effect.

SMILES	RORg inh	IL-1B inflam inh	TDP1 cell noCPT	Gal4-VP16 FLuc	LDHA block	DT40 TDP1 CPT
COc1cccc(CN2CCC(C)(Oc3cccc(Cl)c3)C2)c1OC (stereo unspecified)	x	12	16µM*	x	-3	u
C=CCC1(CC=C)CCCN1C(=O)c1cc(COc2ccc(C)nc2)on1	u	-8	0.92µM*	8.9µM*	2	2.6µM*
O=C(Cc1cccs1)N(Cc1cccs1)C1(C(=O)NC2CCCC2)CCCCC1	-15%	-24	6.5µM*	-7%	-3	8.2µM*
O=c1c2ccccc2sc2c(CO)ccc(NCCN3CCCCC3)c12	x	-101*	0.92µM*	x	4	0.41µM*
COCC(C)n1c(C)cc(C(=O)CSc2nnc(-c3ccoc3C)n2-c2ccccc2)c1C (stereo unspecified)	x	x	x	x	2	x
O=C(CC(=O)c1ccccc1O)c1ccc(F)cc1	14µM*	37	12µM*	u	6	10µM*
Cc1ccccc1N1CN(Cc2ccco2)CNC1=S	10µM*	-2	-16%	u	-5	9%
CCOC(=O)c1ccc2ncc(C(=O)OCC)c(NCCCOC(C)=O)c2c1	x	x	x	x	8	x
O=C(NC1CCCCC1)c1ccc2c(c1)N(Cc1ccccc1)C(=O)c1ccccc1S2	x	x	-32%	x	-1	-13%
S=C1NC[C@H](Cc2cccc3ccccc23)N1CC1CCCCC1	0.71µM*	18	23µM*	5µM*	-5	u
COc1cc(NC(=S)NC(=O)c2cccs2)ccc1NC(=O)C(C)C	13µM*	-12	u	u	-3	u
CCCN1C(=O)/C(=C\C=C2/C=CN(CC)c3ccccc32)SC1=S	-7%	-12	10µM*	-14%	33	u
C=CCn1c(=O)c2ccc(C(=O)NCc3ccccc3)cc2n(Cc2ccc(Cl)cc2)c1=O	27%[10 µM]	37	u	-75%	-3	u
O=C(COC(=O)CCc1nc2ccccc2n1-c1ccccc1)Nc1ccc(N2CCCCC2)cc1	u	25	-6%	6.3µM*	-8	10%
O=C(NCCN1CCOCC1)c1ccc2c(c1)N(Cc1ccc(F)cc1)C(=O)CS2	-27%	-6	3%	-6%	-1	-10%
Cc1ccc(NC(=O)c2nc[nH]c2C(=O)NCc2ccccc2)cc1	x	-15	u	x	-1	u
O=C(NC(=S)N1CCCC(C(F)(F)F)C1)c1ccc(F)cc1 (stereo unspecified)	0.56µM*	-23	23µM*	0.71µM*	-15	18µM*
COCc1ccccc1CNC(=O)c1nccnc1N	x	x	x	x	0	x
O=C(NNC(=O)c1ccccc1Br)c1ccncc1	1%	0	24%	0%	-2	-12%
COC(=O)c1ccc2c(=O)n(CCCCCC(=O)N3CCN(c4cc(Cl)ccc4C)CC3)c(=O)[nH]c2c1	x	x	5.8µM*	x	-4	7.3µM*
NC(=O)c1nsc(C(=O)N(c2ccc(Cl)cc2)C(C(=O)NCC2CCCO2)c2cccs2)c1N (stereo unspecified)	15%	-83*	u	-10%	-8	u
COc1cc2nc(SCC(=O)Nc3ccc(F)cc3)n3nc(CCn4c(C)nc5ccccc54)nc3c2cc1OC	x	x	5.2µM*	x	4	2.1µM*
Cc1ccc(C)c(NC(=O)C(Sc2nc3ccccc3c(=O)n2CC(C)C)c2ccccc2)c1 (stereo unspecified)	-24%	-2	2.6µM*	-7%	1	4.1µM*
CC(C)CNS(=O)(=O)c1ccc(CCC(=O)N2CCN(Cc3ccc4c(c3)OCO4)CC2)cc1	u	u	18µM*	-22%	-1	13µM*
CN(C)c1cccc(NC(=O)C2Cc3c(-c4ccccc4Oc4ccccc4)ccnc3O2)c1 (stereo unspecified)	x	-27	u	x	1	u
SMILES	RORg inh	IL-1B inflam inh	TDP1 cell noCPT	Gal4-VP16 FLuc	LDHA block	DT40 TDP1 CPT
CCc1nc2c(OCC(=O)c3ccc(Cl)cc3Cl)cccn2c1N(C)C(=O)c1ccncc1	x	3	u	x	0	u
CCOc1ccc2nc(SC3CC(=O)N(c4ccc(C)c(C)c4)C3=O)nc(C)c2c1 (stereo unspecified)	x	x	x	x	4	x
Cc1noc(C)c1CN(C)Cc1ccc2c(c1)OCO2	x	x	x	x	-1	x
O=C(NCCN1CCN(c2ccccc2)CC1)c1cccn2c(=O)c3ccccc3nc12	21%	-2	18µM*	-12%	-1	u
CC(C)NC(=O)CSc1nnc(-c2cccnc2)n1C	x	x	x	x	8	x
COc1ccc2[nH]c3c(c2c1)CCN1C(=O)C(CC(=O)NCC24CC5CC(CC(C5)C2)C4)C[C@H](C(=O)N2CCOCC2)[C@@]31C (stereo partly specified)	x	u	u	x	3	u
CCC(C)(C)C(=O)O[C@H]1C[C@@H](C)C=C2C=C[C@H](C)[C@H](CC[C@@H]3C[C@@H](O)CC(=O)O3)[C@H]21	17%	9	21µM*!	-12%	10	3%[21.1 µM]
COC(=O)N1C/C=C\C(c2ccc(OC)cc2)N(Cc2ccc(F)cc2)C(=O)C1 (stereo unspecified)	27%	-6	-8%	11%	0	-19%
O=C(OCC1CCCO1)c1ccc(O)cc1 (stereo unspecified)	x	x	x	x	-10	x
COC(=O)c1ccc2c(=O)n(Cc3ccc(C(=O)NCCCN4CCC(C)CC4)cc3)c(=S)[nH]c2c1	u	-106*	16µM*	u	0	21µM*
O=C(CSc1nc2ccccc2s1)N1N=C(c2cccs2)CC1c1ccc(F)cc1 (stereo unspecified)	-32%	-7	u	-25%	-8	u
COc1ccc(Nc2nc(C(=O)OCC(=O)c3ccc(Cl)cc3)cs2)cc1	x	x	x	x	9	x
Cc1[nH]n(-c2ccccc2)c(=O)c1C(c1cccc([N+](=O)[O-])c1)c1c(C)[nH]n(-c2ccccc2)c1=O	25%	-85*	21µM*	-14%	2	u
C=CCn1c(=O)c(C(=O)NCCc2ccccc2)c(O)c2ccccc21	14µM*	12	u	u	-2	21µM*
CCn1c(SCC(=O)N2CCN(c3ccccc3)CC2)nnc1-c1ccncc1	34%	x	x	-9%	x	x
COc1cc(OC)cc(C2=Cc3ccccc3C(CC(C)=O)N2c2ccc(C#CC3(O)CCCCC3)cc2)c1 (stereo unspecified)	x	-24	u	x	17	u
Cc1ccc(C)c(NC(=O)C(NS(=O)(=O)c2ccc3c(c2)CCC(=O)N3)c2ccccc2)c1 (stereo unspecified)	x	x	-16%	x	-1	u
CCN(CC)S(=O)(=O)c1ccc2c(c1)N(CC(=O)N1CCN(c3cccc(C)c3C)CC1)C(=O)CO2	x	x	15µM*	x	-1	18µM*
COC(=O)c1ccc(Cn2c(C)c(C(=O)NCc3ccc(C#N)cc3)sc2=O)o1	x	-17	-9%	x	-2	-23%
COc1ccc(C2=NCN(c3ccc(C)cc3)C(=S)N2)cc1	-43%	-15	u	2.8µM*	-6	-26%
